We go through five compounds from PubChem BioAssay AID2116 (The Scripps Research Institute Molecular Screening Center, 2009).

For the assay, the target named is Mucolipin-3 (Homo sapiens) (UniProt Q8TDD5). Nature of the assay: TRPML3 and TRPML2 channel agonists, cell-based, patch clamp, Fura-2 profiling panel (AID 2116). The following applies: HEK293 cells expressing TRPML3-YFP, TRPML3 Patch Clamp Assay; patch clamp current at -80 mV. Background: The patch-clamp technique gives a direct electrical read-out from membranes.
Sequence of Mucolipin-3 (Homo sapiens) (Q8TDD5 whole entry, looked up): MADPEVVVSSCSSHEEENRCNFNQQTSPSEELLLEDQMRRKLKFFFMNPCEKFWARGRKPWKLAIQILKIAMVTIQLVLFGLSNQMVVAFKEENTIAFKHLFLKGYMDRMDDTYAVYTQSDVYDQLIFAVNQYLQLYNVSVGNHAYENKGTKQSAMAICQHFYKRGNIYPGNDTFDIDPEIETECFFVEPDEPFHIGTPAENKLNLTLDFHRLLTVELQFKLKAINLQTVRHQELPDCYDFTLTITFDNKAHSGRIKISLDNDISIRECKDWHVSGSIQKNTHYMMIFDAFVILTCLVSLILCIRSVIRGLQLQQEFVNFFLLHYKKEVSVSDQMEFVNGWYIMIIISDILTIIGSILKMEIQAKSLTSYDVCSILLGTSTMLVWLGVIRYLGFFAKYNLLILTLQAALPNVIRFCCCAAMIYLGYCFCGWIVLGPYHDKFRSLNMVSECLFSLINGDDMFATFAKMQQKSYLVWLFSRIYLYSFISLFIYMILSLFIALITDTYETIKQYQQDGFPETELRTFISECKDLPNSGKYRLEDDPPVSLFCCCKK

Each structure is given as a SMILES string. The source made the active and inactive calls. No rule for the calls is given here.

On to `O=S(=O)(Nc1ccccc1N1CCCCC1)c1ccc(Cl)s1`, for which the current density was -0.24 nA/pF and the outcome was “active; no effect on six other TRP channels”.

As to `Cc1ccc(N2CCN(S(=O)(=O)N3CCCCC3)CC2)c(C)c1`, the current density is -0.42 nA/pF and the outcome was “active; no effect on six other TRP channels”.

For `O=S(=O)(Nc1ccccc1N1CCOCC1)c1ccc(Cl)s1`, the current density is -0.37 nA/pF and the outcome is “active; no effect on six other TRP channels”.

Regarding `Cc1ccc(S(=O)(=O)Nc2ccccc2-c2ccccc2)cc1`, the current density was -0.02 nA/pF and the outcome was “active; no effect on six other TRP channels”.

Consider `O=S(=O)(NC1CCCCC1N1CCOCC1)c1ccc(Cl)cc1` (stereo not given), for which the current density was -0.55 nA/pF and the outcome was “active; no effect on six other TRP channels”.
